The panel holds about 83,000 compounds, 20% with a hit somewhere; the sample as a whole holds those more often.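 Values shown are percent growth following 48 h exposure of cells in 96-well plates to a single concentration of compound; below 10 was considered active.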 The source made the active and inactive calls.

In the assay the test system is COLO 205 colon. Put plainly: NCI-60 one-dose screen, 48 h (100 = growth as untreated, 0 = no growth, -100 = all killed). As to conditions: 10 µM.
In the case of `COc1cccc(-c2ccnc(/N=C(\N)Nc3ccc(S(=O)(=O)Nc4nc(C)cc(C)n4)cc3)n2)c1`, the growth was 114% (inactive).
As for `O/N=C(\CSc1nnc(-c2c[nH]c3ccccc23)n1-c1ccccc1)c1ccc(Cl)cc1`, the figure is 10.2% (inactive); as for `COC(=O)c1c(C(=O)OC)c2n(c1C)[C@@H]([C@@H](C)[C@H]1CC[C@H]3[C@@H]4CCC5=CC(=O)CC[C@]5(C)[C@H]4CC[C@]13C)SC2`, 16% (inactive); as for `Cc1ccc(-c2cc(C(=O)N=Nc3c(O)[nH]c4ccc(Br)cc34)c3ccccc3n2)cc1`, 108% (inactive).
As for `COc1ccc(-c2c(N)c(=O)n(C)c3ccccc23)cc1`, the figure is 103% (inactive).
The value for `O=c1cc(-c2ccccc2)oc2cc(OCCCNCc3ccccc3)cc(O)c12` was -88% (active); that for `COc1cccc2nc(Nc3cccc(NC(=O)c4ccc(CN5CCCN(C)CC5)c(C(F)(F)F)c4)c3)ccc12` was -56.9% (active); that for `COc1ccc(-c2cc(-c3cc(C(=O)c4ccc(Br)cc4)n4ccc(C)cc34)nc(N)c2C#N)cc1` was 67.2% (inactive).
On to `O=C1CCC(N2Cc3c(NCc4ccc(-c5ccccc5)cc4)cccc3C2=O)C(=O)N1` (stereo unspecified), for which the growth is 82% (inactive).
For the compound `COc1ccc(CN2[C@@H](C(=O)NCc3ccc(C(=O)NO)cc3)Cc3c([nH]c4ccccc34)[C@@H]2C2CC2)cc1`, the growth was -40.3% (active).
Turning to `CCOC(=O)c1c(CSc2ccccc2)n(C)c2cc(CN(C)C)c(O)c(CN(C)C)c12`, the growth is -37.8% (active).
Turning to `CCOC(=O)CNC(=O)CN(Cc1ccccc1)C(=O)[C@@]1(C)CCC[C@]2(C)[C@H]3C[C@H]4C(C(C)C)=C[C@]3(CC[C@H]21)[C@@H]1C(=O)OC(=O)[C@@H]14`, the growth is 103% (inactive).
On to `CC(=O)Nc1ccc(-c2cn(-c3cccc(C(=O)Nc4cc(C(F)(F)F)cc(C(F)(F)F)c4)c3)nn2)cn1`, for which the growth was -62.2% (active).
For `NS(=O)(=O)c1ccc(N=Nc2c(O)n(CC(=O)Nc3ccccc3Br)c3ccccc23)cc1`, the growth was 5.92% (active).
The value for `N#Cc1c(Cl)nc(SCc2ccc(F)cc2)nc1-c1ccc(F)cc1` was 120% (inactive).
As for `CN(C)c1ccc(/C=C/C(=O)c2ccc(NC(=O)CN3C(=O)NC(C)(c4ccccc4)C3=O)cc2)cc1` (stereo unspecified), the figure is 110% (inactive); as for `COc1ccc(/C=C/C(=O)c2ccc(N3CCN(C)CC3)cc2)c(C(F)(F)F)c1`, -64.6% (active).
As for `Clc1ccc(/C=N/Nc2ncnc3sc4c(c23)CCN(Cc2ccccc2)C4)cc1`, the growth was -86.1% (active).
As for `COc1cccc(/C=N/NC(=O)c2ccc3nc(-c4ccc(Cl)cc4)[nH]c3c2)c1O`, the figure is -88.8% (active).
Turning to `COc1ccc(-c2nc(S(=O)(=O)c3ccc(C)cc3)c(S(=O)(=O)CC(=O)N(C)Cc3ccccc3)o2)cc1`, the growth is 45.9% (inactive).
For `CC1=C2C(=C[C@@](C)(CO)[C@@H]2O)/C(=N\N)[C@](C)(O)C12CC2`, the growth is -79.4% (active).
As for `CC(=O)c1ccc(Nc2nc(SC(C)C)nc(-c3ccccc3)c2C#N)cc1`, the figure is 74.7% (inactive); as for `CCN1CCN(Cc2ccc(NC(=O)c3cccc(-n4cc(-c5ccc(NC(C)=O)nc5)nn4)c3)cc2C(F)(F)F)CC1`, 57.3% (inactive); as for `CC(C)c1ccc(C(=O)Nc2sc3c(c2C(N)=O)CCC(=O)C3=O)cc1`, 104% (inactive).
The value for `COc1cc(C2CC(c3ccc(C)cc3)=Nc3c(N)nc(N)nc3N2)ccc1Oc1nc(Nc2ccc(F)cc2)nc(N(C)C)n1` (stereo unspecified) was 48.1% (inactive); that for `O=c1c2ccccc2nc(COc2ccccc2)n1/N=C/c1ccc(N2CCCC2)cc1` was 142% (inactive); that for `CCN1CCN(c2ccc(NC(=O)Nc3ccc4c(c3F)CCN4c3ccnc(C(=O)NC)c3)cc2C(F)(F)F)CC1` was 120% (inactive).
As for `O=c1[nH]c2ccccc2cc1CSc1ccc(Nc2nccc(-c3ccc4ccccc4c3)n2)cc1`, the figure is 25.3% (inactive).
For `O=C(CNc1nc(-c2ccccc2)cs1)Nc1cccc(Cl)c1`, the growth was 40.3% (inactive).
As for `O=c1[nH]c2ccccc2cc1CSc1ccc(Nc2nccc(-c3ccc(Cl)cc3)n2)cc1`, the growth is -16% (active).
Turning to `O=C1Nc2cc(-c3ccc(NC(=O)c4cccc([N+](=O)[O-])c4)cc3)ccc2/C1=C/c1ccc[nH]1`, the growth was 42.9% (inactive).
As for `COc1ccc(-c2ccc(/C=N/NC(=O)c3[nH]c4ccc(Br)cc4c3-c3ccccc3)o2)cc1`, the figure is 63.1% (inactive).
Consider `CN1CCN(c2ccc(C(=O)/C=C/c3cc(C(F)(F)F)ccc3Cl)cc2)CC1`, for which the growth is -97% (active).
As for `COc1ccc(-c2cc(-c3cc(C(=O)c4ccccc4)n4ccc(C)cc34)nc(N)c2C#N)cc1`, the figure is 73% (inactive).
As for `O=C(Nc1ccc(I)cc1)Nc1nc2ccc([N+](=O)[O-])cc2s1`, the figure is -92.2% (active); as for `CCCCCCCCCCCCCCCCCCCC(=O)NCCc1c[nH]c2ccc(O)cc12`, 147% (inactive).
